# Source: PubChem (The Scripps Research Institute Molecular Screening Center)
# DAX1 inh-1 = DAX1 (NR0B1) inhibition, primary screen. 370,000 tested, 1.1% active. HEK293T StAR-luciferase reporter, SF-1/DAX-1 repression relief. inhibition, % at 6.8 µM;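 active means inhibition above the mean over all tested compounds plus 3 SD, cut at about 3.6% in these data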;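 further: 0% = DAX-1 cells with DMSO and 100% = cells lacking DAX-1 with DMSO; higher inhibition means more luminescence from relief of DAX-1 repression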
# hcDAF12 agonist = activators of H. contortus DAF-12 nuclear receptor; HEK293 hcDAF-12 lit1-tk-luc reporter, luminescence; 0% DMSO, 100% Δ7-dafachronic acid; activation, % at 6.8 µM; 370,000 tested, 1.4% active; AID 652067;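 active means activation above the mean of all tested compounds plus 3 SD, cut at about 5.5% in these data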;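 further: 100% = response to 3 µM Δ7-dafachronic acid high control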
# ssDAF-12 act = activates DAF-12 receptor from parasite S. stercoralis | HEK293 ssDAF-12/GRIP1 lit1-tk-luc reporter, luminescence; % of 3 µM dafachronic acid response | activation, % at 6.8 µM | 370,000 tested, 1% active | AID 652126;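 active means activation above the mean over all tested compounds plus 3 SD, cut at about 0.9% in these data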;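 further: 0% = DMSO-only wells and 100% = 3 µM delta7-dafachronic acid wells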
# SMARCA2 activ = activators of SMARCA2 function; MG213 cells, MMTV-luciferase reporter, dexamethasone, overnight; activation, % at 9.1 µM; 370,000 tested, 1% active; AID 652017; in the data active means activation above about 7.8%;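 further: 0% = vehicle wells and 100% = reference activator wells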
# hgDAF12 agonist = hgDAF-12 agonism, primary luciferase screen | HEK293 GAL4-hgDAF12 UAS-luciferase reporter, agonist luminescence; normalized to butyrate control | activation, % at 6.8 µM | 370,000 tested, 1.8% active;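 active means activation above a cutoff set at the mean of all screened compounds plus 3 SD, cut at about 10% in these data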;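 further: 0% = DMSO wells and 100% = sodium butyrate wells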
# DAX1 inh-2 = inhibits human nuclear receptor DAX1 | HEK293 Gal4-DAX1 luciferase reporter, luminescence | inhibition, % at 6.75 µM | 340,000 tested, 0.99% active;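 active means inhibition above the mean over all tested compounds plus 3 SD, cut at about 4.2% in these data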;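 further: 0% = DAX1-transfected cells with DMSO and 100% = empty-vector control cells with DMSO; inhibition shows as a rise in luminescence from relieved DAX1 repression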
# Target sequence (P51843 207-470 limits assumed): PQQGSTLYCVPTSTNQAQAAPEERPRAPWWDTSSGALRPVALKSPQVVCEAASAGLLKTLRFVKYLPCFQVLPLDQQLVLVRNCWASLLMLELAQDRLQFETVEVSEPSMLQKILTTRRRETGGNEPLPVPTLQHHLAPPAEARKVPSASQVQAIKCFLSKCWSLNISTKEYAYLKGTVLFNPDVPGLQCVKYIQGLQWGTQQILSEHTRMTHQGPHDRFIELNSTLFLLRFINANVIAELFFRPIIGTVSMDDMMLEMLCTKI
# LXR ag = LXR-beta agonism as hcDAF-12 counter-screen; HEK293 Gal4-LXR tk-luc reporter, luminescence, 24 h; normalized: DMSO 0%, positive control 100%; shares compounds with hcDAF12 agonist; 3,400 tested, under 10 active; AID 743027; activation, % at 6.8 µM;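 active means mean percent activation of the reporter above a cutoff set as the average over tested compounds plus their standard deviation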
# Target sequence (P55055 whole entry, looked up, the tested form may be a part): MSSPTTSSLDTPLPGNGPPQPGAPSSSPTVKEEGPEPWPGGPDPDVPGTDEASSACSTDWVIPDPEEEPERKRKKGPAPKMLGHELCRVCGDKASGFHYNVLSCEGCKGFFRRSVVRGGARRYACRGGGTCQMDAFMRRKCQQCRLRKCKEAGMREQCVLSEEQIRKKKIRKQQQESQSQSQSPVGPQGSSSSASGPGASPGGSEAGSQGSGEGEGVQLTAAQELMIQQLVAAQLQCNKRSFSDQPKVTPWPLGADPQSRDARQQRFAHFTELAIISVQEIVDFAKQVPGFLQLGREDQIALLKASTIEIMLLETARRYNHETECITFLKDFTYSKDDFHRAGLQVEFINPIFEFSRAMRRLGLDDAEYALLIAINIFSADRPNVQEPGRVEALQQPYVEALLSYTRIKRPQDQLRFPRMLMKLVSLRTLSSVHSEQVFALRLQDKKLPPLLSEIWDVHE
# hcDAF12 ag = confirmation of H. contortus DAF-12 agonists | shares compounds with hcDAF12 agonist | HEK293 hcDAF-12 lit1-tk-luc reporter, luminescence; % of Δ7-dafachronic acid response | activation, % at 6.8 µM | 3,400 tested, 61% active | AID 743032;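 active means mean activation across triplicate tests above the threshold derived from the earlier primary screen, cut at about 5.5% in these data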;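 further: 0% = DMSO only wells and 100% = 3 µM Δ7-dafachronic acid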
# The depositor's hits bear a star; . = no result shown. Rows were chosen to be rich in hits. Some 4.8% of all compounds tested hit in one or more screens of this group.
SMILES,DAX1 inh-1,hcDAF12 agonist,ssDAF-12 act,SMARCA2 activ,hgDAF12 agonist,DAX1 inh-2,LXR ag,hcDAF12 ag
O=C(CSCCO)N1CCc2ccccc21,0.1,1.9,0.6,0.3,3.6,-0.2,.,.
CCC(C)C(=O)OC1CCC=C2C=CC(C)C(CCC3CC(O)CC(=O)O3)C21 (stereo unspecified),1.1,2.0,-1.4,1.8,5.4,1.6,.,.
O=C(N/N=C/c1cn(-c2ccccc2)nc1-c1cc2ccccc2o1)c1cccnc1,0.7,8.6*,1.2*,2.5,3.5,0.4,1.2,11.3*
Cn1c(NC(=O)/C=C/c2ccccc2)cc(=O)n(C)c1=O,1.3,10.5*,1.3*,2.1,2.5,4.8*,0.5,6.3*
CSc1ccccc1-c1nnc(-c2ccccc2)o1,4.4*,11.5*,2.2*,7.0,12.9*,4.0,1.3,11.7*
CCC(=O)Nc1cccc2ccccc12,-0.1,-0.6,-1.6,-2.7,0.3,1.5,.,.
COCCN1Cc2cc(C(=O)OC)c3c(c2C1=O)c1cc(F)ccc1n3S(=O)(=O)c1ccc(C)cc1,0.1,-1.6,-0.9,-3.1,1.9,.,.,.
COc1ccc2c(c1)NC(=O)[C@@]2(CCN1C(=O)c2ccccc2C1=O)c1[nH]c2ccccc2c1CCN1C(=O)c2ccccc2C1=O,.,-3.6,-2.4,.,-4.3,.,.,.
O=C(Cc1ccccc1)Nc1cc2c(cc1Cl)OCCCO2,0.8,2.1,-0.2,5.0,9.3,1.6,.,.
Cc1ccccc1CC(=O)Nc1nnc(-c2cccnc2)s1,1.0,-0.8,-1.6,-1.5,3.6,.,.,.
O=C(N[C@@H](Cc1cccnc1)C(=O)N1CCC[C@H]1C(=O)NCCc1ccccc1Cl)C1CC1,0.2,-1.6,-1.2,-4.8,3.6,.,.,.
COc1ccc(/C=C2\CCC(C3CCCC3)C2=O)cc1 (stereo unspecified),0.8,1.6,0.1,2.1,5.1,3.5,.,.
COC(=O)c1cn(-c2nc3ccccc3s2)nn1,0.1,7.8*,0.1,-3.4,-0.2,.,0.1,2.8
O=[N+]([O-])c1ccc(-c2ccc(S(=O)(=O)N3CCOCC3)cc2)cc1,-0.1,6.6*,-0.9,-0.5,2.0,4.5*,-0.1,1.0
CN(/N=C/c1ccc2c(c1)OCO2)c1ccccc1,2.9,9.1*,-0.5,3.2,11.2*,0.7,1.2,3.7
Nc1c(Cl)ncnc1N/N=C/c1cccc(O)c1,0.4,-0.9,-1.9,-0.3,-0.8,2.2,.,.
COc1ccc(S(=O)(=O)Nc2ccc3ccccc3c2)cc1C,-0.8,-1.3,-1.4,2.4,-1.0,-0.4,.,.
NC(=O)NCCC1=CCCCC1,0.6,-1.8,-1.4,-1.2,-1.1,-0.8,.,.
Cc1nn(C)c(C(=O)NC(=S)Nc2ccccc2O)c1Cl,0.5,6.7*,1.4*,-2.7,1.0,0.8,-0.1,6.4*
CSc1nc(=S)n(Cc2ccccc2)c(C)c1C(C)=O,0.7,9.1*,-1.2,-0.4,0.3,0.5,-0.1,1.2
Cc1ccc(C(=O)NCCc2cccs2)cc1,2.3,-0.2,-1.6,-2.0,-3.8,-4.3,.,.
Cc1ccc(-c2noc(C3CCCN(C(=O)c4ccccc4)C3)n2)o1 (stereo unspecified),1.2,0.8,-0.7,-0.3,3.4,-0.4,.,.
O=[N+]([O-])c1ccc2nc(CNc3nc(N4CCOCC4)nc4c3ncn4-c3ccsc3)[nH]c2c1,.,-6.3,-3.3,.,-12.3,.,.,.
COc1ccc(/C=N/NC(=O)CCC(=O)Nc2ccccc2)cc1OC,-0.1,-0.3,-1.5,-0.9,2.3,0.8,.,.
CN(C)c1nc(C(=O)Nc2ccccc2)nc(N(C)C)n1,0.1,6.7*,-1.1,-1.2,1.0,0.6,-0.3,1.3
SMILES,DAX1 inh-1,hcDAF12 agonist,ssDAF-12 act,SMARCA2 activ,hgDAF12 agonist,DAX1 inh-2,LXR ag,hcDAF12 ag
COc1ccc(/C=N/N=C(\N)c2nonc2N)cc1OC,1.8,0.5,-1.2,6.3,8.6,3.4,.,.
O=[N+]([O-])c1ccc2cn[nH]c2c1,-0.8,8.3*,0.2,-1.4,1.6,-0.2,-0.1,5.0
Cc1cc(NC(=O)C2Oc3ccccc3OC2C)no1 (stereo unspecified),0.5,7.0*,0.1,0.4,2.3,-0.7,-0.1,2.0
C/C(Nc1ccc(F)cc1)=C(/C#N)C(N)=O,-0.5,-1.6,-0.5,-3.2,-1.9,0.0,.,.
Cc1ccc(C(=O)Nc2cccc3cccnc23)cc1Br,0.3,6.9*,0.0,-0.5,3.2,.,0.5,7.8*
Cc1ccc(-c2cc(C(=O)n3cnc4ccccc43)c3ccccc3n2)cc1C,3.1,8.1*,1.5*,7.0,6.6,0.6,0.3,4.3
N#C/C(=C\c1ccccc1OCC(=O)O)c1nc2ccccc2[nH]1,0.6,7.8*,0.3,1.1,5.5,2.2,-0.2,3.6
CC1(c2ccccc2)CC(c2ccccc2)=Nc2ccccc2N1 (stereo unspecified),.,.,.,.,.,3.5,.,.
Cc1ccnc2ccc(-c3nc4ccccc4o3)cc12,1.4,7.8*,1.0*,7.4,12.9*,2.5,1.2,12.0*
Cc1ccc(NN=C2c3ccccc3-c3ccccc32)cc1,1.3,10.7*,0.2,-0.3,8.7,1.7,0.4,9.0*
CN1CCCCC(NC(=O)c2c(F)cccc2F)C1=O (stereo unspecified),0.3,0.3,-1.2,2.4,-2.2,.,.,.
COc1cc(C(=O)N/C(=C\c2cn(S(=O)(=O)N(C)C)c3ccccc23)C(=O)NCCCO)cc(OC)c1OC,-0.3,0.3,-1.1,1.2,1.4,0.8,.,.
COc1cc2c(cc1NC(=O)C1CCCO1)oc1ccccc12 (stereo unspecified),3.1,11.9*,2.3*,2.5,15.1*,1.2,1.3,16.8*
COc1cccc(OCc2ccc(Cl)cc2)c1C#N,3.2,8.4*,1.7*,6.8,12.3*,4.8*,1.8,7.3*
Cc1cc(=O)oc2ccc(OC(=O)CN3C(=O)c4cccc([N+](=O)[O-])c4C3=O)cc12,0.4,8.8*,-0.9,-2.1,1.4,0.4,-0.2,2.3
CCC(=O)N1CCc2cc(Br)c(S(=O)(=O)NCCCN(CC)Cc3ccccc3)cc21,0.4,1.4,-0.3,2.2,0.2,.,.,.
Cc1cccc(Nc2nnc(SC/C(O)=C(\C#N)c3nc4ccccc4[nH]3)s2)c1,0.8,7.2*,1.5*,1.2,0.1,-0.4,-0.1,7.0*
CC(=O)N/N=C\c1ccccc1OC/C=C/c1ccccc1,2.4,-0.5,-0.9,-3.1,4.6,1.0,.,.
